According to PubChem BioAssay AID1745850 (National Center for Advancing Translational Sciences (NCATS), 2022):
The campaign covered roughly 2,100 compounds. About 260 (12%) were called active. Another 58% or so got no clear call; they are omitted. The call rests on the fitted dose curve; in most records, active means well fitted cell-killing curve with a large enough effect; inconclusive means small, poorly fitted or top-dose-only effect, or effect the other way; inactive means flat fitted curve, though single readings scatter. The list shows a part of the results.

Experiment: Viability Counterscreen for Confirmatory qHTS for Inhibitors of ATXN expression; further: nearly all actives have a fitted effect of over 50% in size
Details: HEK-293 ATXN2-luc cells viability, CellTiter-Fluor, 24 h; activity change, negative = cytotoxicity: at the top concentration
Summary of the method: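 Luminescence read-out (SteadyGlo, 5 min) followed a 30 min Gly-Phe-AFC (25 uM final) viability fluorescence read. ATXN2-luciferase reporter cells were exposed 24 h to a dilution series. Medium-only wells served as the 100% inhibition reference.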
Potency means the concentration at half of the fitted maximal effect.

Row | Compound | activity change, negative = cytotoxicity | Potency
1 | Cc1ccc2nc(NNC(=O)c3ccc(S(=O)(=O)N4CCc5ccccc5C4)cc3)sc2c1 |  | 10 µM (active)
2 | COc1cc(/C=C/C(=O)Nc2ccc(OC)c(S(=O)(=O)N3CCOCC3)c2)ccc1OCC#N | -23% (inactive) | 
3 | O=C(c1cccc(Cl)c1)c1nn(-c2ccccc2)c(=O)cc1C(F)(F)F |  | 35.5 µM (active)
4 | Nc1c(C(=O)NCc2ccc3c(c2)OCO3)c2nc3ccccc3nc2n1CCCN1CCOCC1 | -24.5% [at 57.5 µM] (inactive) | 
5 | O=C(CSc1ccc2ccccc2c1)Nc1nc2ccccc2[nH]1 | 3.26% (inactive) | 
6 | Cc1cccc2sc(NNC(=O)c3ccc(S(=O)(=O)N4CC(C)CC(C)C4)cc3)nc12 (stereo not given) |  | 11.2 µM (active)
7 | C=CCc1cccc(/C=N/NC(=O)CNc2ccccc2)c1O | -15.6% (inactive) | 
8 | O=C(/C=C/c1ccccc1)c1cc(Br)ccc(=O)c1O |  | 22.4 µM (active)
9 | O=C(NCC1CCCO1)c1cccc(Oc2ccc([N+](=O)[O-])cc2Cl)c1 (stereo not given) | -10.9% (inactive) | 
10 | O=C(C1CCC(CNS(=O)(=O)c2cccc3nsnc23)CC1)N1CC=C(c2ccccc2)CC1 (stereo not given) | -18.5% (inactive) | 
11 | OC(CNCCc1ccccc1)COc1ccc(OCC(O)CNCCc2ccccc2)cc1 (stereo not given) |  | 22.4 µM (active)
12 | O=C(NCCc1csc(-c2ccc(Cl)cc2)n1)c1ccco1 | -29% [at 57.5 µM] (inactive) | 
13 | Cc1ccc(-c2ccc(/C=N/c3ncn[nH]3)o2)cc1Cl | -16.1% (inactive) | 
14 | O=C(N/N=C\c1c(O)ccc2ccccc12)c1ccc(S(=O)(=O)N2CCCCC2)cc1 | -12.7% [at 57.5 µM] (inactive) | 
15 | Cc1cc(OCC(=O)Nc2ccc(Br)cc2)cc2c1C(=O)CC(C)(C)O2 | -17.5% (inactive) | 
16 | Nc1ccn([C@@H]2O[C@H](CO)[C@@H](O)[C@@H]2O)c(=O)n1 | -10.9% (inactive) | 
17 | CCn1c2ccccc2c2cc(/C=N/n3cnnc3)ccc21 | -18.4% (inactive) | 
18 | Cc1ccc2nc(NC(=O)CSCC(=O)OCC(=O)c3ccc(Br)cc3)sc2c1 | -7.59% [at 57.5 µM] (inactive) | 
19 | CN(C)c1ccc2c(c1)OC(N)=C(C#N)C2c1cccc(F)c1 (stereo not given) | -25.8% [at 57.5 µM] (inactive) | 
20 | CCN(CC)S(=O)(=O)c1ccc(C)c(NC(=S)N2CCN(c3ccccn3)CC2)c1 | -29.4% [at 57.5 µM] (inactive) | 
21 | Cc1cc(C)cc(NC(=O)CSc2nc3[nH]ncc3c(=O)[nH]2)c1 | -5.78% (inactive) | 
22 | CN(C)CCNc1cccc2sc3ccc(O)cc3c(=O)c12 |  | 22.4 µM (active)
23 | NS(=O)(=O)c1ccc(Nc2nc(-c3ccc(F)cc3)cs2)cc1 | -8.41% (inactive) | 
24 | C/C(=N\Nc1cc(N2CCOCC2)nc(C)n1)c1cccc([N+](=O)[O-])c1 | -4.32% (inactive) | 

Row | Compound | activity change, negative = cytotoxicity | Potency
25 | CCOc1cc(/C=C2\SC(=N)N(c3nccs3)C2=O)ccc1OCCN1CCOCC1 |  | 25.1 µM (active)
26 | COc1cc(NC(=O)c2cccc3c(-c4cnn(C)c4)coc23)cc(OC)c1OC |  | 31.6 µM (active)
27 | O=C1C=C(NCCc2cc(Br)c(O)c(Br)c2)C(=O)c2ncccc21 |  | 10 µM (active)
28 | CC(C)=CCc1c(O)cc2oc3c(CC=C(C)C)c(O)c(O)c(CC=C(C)C)c3c(=O)c2c1O | -29.3% (inactive) | 
29 | C(=N\NC(=Nc1ccccc1)c1ccccn1)/c1ccccn1 | -13.3% [at 57.5 µM] (inactive) | 
30 | S=C(NCc1ccc(Cl)cc1Cl)NC1CCCCC1 | -9.63% (inactive) | 
31 | O=C(NNC1=Nc2ccccc2SC1)c1ccc(Cl)cc1 | -23.5% (inactive) | 
32 | Cc1ccc2c(c1)-c1c(cnn1CC(=O)N1CCCN(Cc3ccccc3F)C1)CO2 | -26.7% (inactive) | 
33 | Cc1ccc2c(CC(=O)NNC(=O)c3ccccc3O)coc2c1 | -16% (inactive) | 
34 | COc1ccccc1NC(=O)Nc1nc(CC(=O)N2CCN(c3ccccc3)CC2)cs1 | -22% [at 57.5 µM] (inactive) | 
35 | COc1cccc(OCC(=O)Nc2cc(Cl)ccc2Oc2ccccc2)c1 | 6.08% (inactive) | 
36 | C=CCNc1oc(-c2ccc(Cl)cc2)nc1C#N | -6.31% [at 57.5 µM] (inactive) | 
37 | Nn1cnnc1N/N=C/c1cc(Br)cc(Br)c1O | -4.48% (inactive) | 
38 | COc1ccc2nc(NC(=O)C3CCN(S(=O)(=O)c4cccs4)CC3)sc2c1 | -16.7% (inactive) | 
39 | O=[N+]([O-])c1ccccc1S(=O)(=O)Nc1cccc2cccnc12 |  | 17.8 µM (active)
40 | O=C(CN1C(=O)c2ccccc2S1(=O)=O)N1CCc2ccccc21 | -6.71% (inactive) | 
41 | CCOC(=O)C1CCN(c2ncnc3c2cnn3-c2ccc(Cl)cc2)CC1 | -3.15% [at 57.5 µM] (inactive) | 
42 | CCCCOc1ccccc1NC(=O)Cn1c(-c2nonc2N)nc2ccccc21 |  | 11.2 µM (active)
43 | NC(=S)N1OC[C@@H]2COc3ccc4ccccc4c3[C@@H]21 | -27.5% [at 57.5 µM] (inactive) | 
44 | Cc1c(C(=O)NCc2ccc(C(F)(F)F)cc2)sc(=O)n1Cc1cccc(F)c1 | -16.1% [at 57.5 µM] (inactive) | 
45 | O=C(O)CSc1cc(NS(=O)(=O)c2ccc(Cl)cc2)c2ccccc2c1O |  | 35.5 µM (active)
46 | CCOC(=O)N1CCN(c2ccnc3cc(Cl)ccc23)CC1 | -11.6% (inactive) | 
47 | CNc1nc2c(N)ncnc2n1[C@H]1O[C@@H](CO)[C@H](O)[C@@H]1O | -9.92% (inactive) | 
48 | CC(C)(C)c1ccc(NC(=O)N2CCCN(c3c(Cl)cncc3Cl)CC2)cc1 | -10.7% [at 57.5 µM] (inactive) | 

Row | Compound | activity change, negative = cytotoxicity | Potency
49 | CNc1ccc(Br)cc(C(=O)/C=C/c2ccc3c(c2)OCO3)c1=O | -17.3% (inactive) | 
50 | O=c1c2ccccc2sc2c(CO)ccc(NCCN3CCCCC3)c12 |  | 22.4 µM (active)
51 | CC(NC1=CC(=O)c2cccnc2C1=O)C(O)c1ccccc1 (stereo not given) |  | 31.6 µM (active)
52 | Cc1csc2ncnc(NC3CCN(Cc4ccccc4)CC3)c12 | -19.2% [at 57.5 µM] (inactive) | 
53 | CN1CCC[C@H]1CCNc1ccc2c(=O)c3ccccc3n(C)c2c1 | 14.2% [at 57.5 µM] (inactive) | 
54 | Clc1c(Cl)c(Cl)c2n[nH]nc2c1Cl | -17.4% [at 57.5 µM] (inactive) | 
55 | CN1CCC(N(C)C(=O)c2ccc(Cl)c(S(=O)(=O)N3CCc4ccccc43)c2)CC1 | -25.1% [at 57.5 µM] (inactive) | 
56 | Cc1ccccc1SCC(=O)N1CCN(c2ccc(C(F)(F)F)cn2)CC1 | -18.1% (inactive) | 
57 | Cc1cc(C)c2nc(NNC(=O)c3ccc(S(=O)(=O)N4CC(C)CC(C)C4)cc3)sc2c1 (stereo not given) |  | 11.2 µM (active)
58 | CCn1cc(C(=O)NCc2cccc(F)c2)c(=O)c2cc(F)c(N3CCN(C(=O)c4ccco4)CC3)cc21 |  | 22.4 µM (active)
59 | Cc1cc(NC(=O)CSc2nccn2-c2cccc(C)c2C)no1 | -14.2% (inactive) | 
60 | CC(C)Cn1c(/C=N/Nc2nc3ccccc3[nH]2)nc2ccccc21 |  | 11.2 µM (active)
61 | CC1CCCCN1S(=O)(=O)c1ccc(C(=O)Nc2nnc(-c3ccccc3Cl)o2)cc1 (stereo not given) | -5.8% (inactive) | 
62 | Cc1ccc(/C=C2/CNC/C(=C/c3ccc(C)cc3)C2=O)cc1 |  | 11.2 µM (active)
63 | CC(C)CC(=O)NC(=S)NNC(=O)c1ccc(NC(=O)C2CCCCC2)cc1 | 4.48% (inactive) | 
64 | CC(=O)c1ccc(C(=O)Nc2nnc(-c3ccc(Cl)cc3)o2)cc1 | -8.23% (inactive) | 
65 | CCCCCn1c(=O)c2ccccc2n2c(CCl)nnc12 |  | 25.1 µM (active)
66 | COc1ccc(CNC(=O)CSc2nc(-c3ccccc3)cc(-c3cccs3)c2C#N)cc1 | -15.1% (inactive) | 
67 | CC(C)(C)N(Cc1ccc2c(c1)OCO2)C(=O)/C=C\S(=O)c1ccccc1 (stereo not given) |  | 17.8 µM (active)
68 | CC(=O)Oc1c(Br)cc(N(C(C)=O)S(=O)(=O)c2ccccc2)c2ccccc12 |  | 28.2 µM (active)
69 | NS(=O)(=O)c1ccc(N2N=C(c3ccc(Br)cc3)CC2c2ccc(F)cc2)cc1 (stereo not given) | -21.3% [at 57.5 µM] (inactive) | 
70 | CCN(CC)CCC(=O)Nc1cccc2c1C(=O)c1ccccc1C2=O |  | 3.16 µM (active)
71 | COc1ccc(N2CCN(c3cc(C)nc4ccc(OC)cc34)CC2)cc1 | -28.2% (inactive) | 
72 | CCN(CC)CCn1nc2c3c(cccc3c1=O)-c1ccccc1-2 |  | 14.1 µM (active)

Row | Compound | activity change, negative = cytotoxicity | Potency
73 | COC(=O)[C@H]1C[C@H](OC(=O)NC2CC2)[C@@]2(O)CN(S(=O)(=O)c3ccc(C)cc3)CC2[C@H]1C(=O)OC (stereo not given in full) | -1.83% (inactive) | 
74 | Cc1cc(C)c(C)c(OC(=O)c2sc(Cl)nc2C)c1 |  | 28.2 µM (active)
75 | COc1cccc(N2CCN(c3nc(-c4ccccc4C)cc(=O)[nH]3)CC2)c1 | -27.9% (inactive) | 
76 | Cc1ccc(C(=O)NC(C)CCc2ccccc2)cc1S(=O)(=O)N1CCOCC1 (stereo not given) | -26% [at 57.5 µM] (inactive) | 
77 | CC(C)C(=O)NC(c1cccc([N+](=O)[O-])c1)c1ccc2cccnc2c1O (stereo not given) |  | 7.94 µM (active)
78 | CN(Cc1ccccc1)C(=O)c1ccc(Nc2nc(C(N)Cc3ccccc3)cs2)nc1 (stereo not given) |  | 14.1 µM (active)
79 | C/C(=N\NC(=O)CSCc1ccc([N+](=O)[O-])cc1)c1ccccc1O | -8.24% (inactive) | 
80 | CN(C)S(=O)(=O)c1cccc(N2C(=O)CC3(CCCCC3)CC2=O)c1 | -6.16% (inactive) | 
81 | N#Cc1cc2cc3c(cc2nc1SCC(=O)N1CCOCC1)OCCO3 | -8.91% (inactive) | 
82 | CN1CCN(c2cc(-c3cc(O)c4ncccc4c3)ccn2)CC1 |  | 31.6 µM (active)
83 | CCNc1ccc(Br)cc(C(=O)/C=C/c2ccccc2Cl)c1=O | -23.3% (inactive) | 
84 | CCOC(=O)c1c(NC(=O)COC(=O)CNC(=O)c2ccco2)sc(C)c1C | -7.39% (inactive) | 
85 | COc1ccc2c(Cl)c(C(=O)NN)sc2c1 | 8.74% (inactive) | 
86 | CCc1ccc(OCC(=O)N/N=C(\C)c2ccc(O)cc2O)cc1 | -4.52% (inactive) | 
87 | Cc1cc(Cl)ccc1OCCCC(=O)NNC(=O)c1ccccc1O | -10.4% (inactive) | 
88 | Cc1ccc(C(=O)N/N=C/c2nc3ccccc3n2C)cc1 | -26.8% [at 57.5 µM] (inactive) | 
89 | CC(C)Nc1nc(NC(C)C)nc(N(C#N)CCOc2ccc(Cl)cc2Cl)n1 | -19.4% (inactive) | 
90 | Cc1cc2sc3ccc(C#CC4(O)CCCCC4)cc3c(=O)c2cc1C | -17.5% [at 57.5 µM] (inactive) | 
91 | CCOC(=O)c1ccc(NC(=O)c2nc[nH]c2C(=O)N[C@H](C)c2ccccc2)cc1 | 1.71% (inactive) | 
92 | CCOC(=O)c1c(-n2cccc2)sc2c1CCCC2=O | -20% [at 57.5 µM] (inactive) | 
93 | O=C(c1ccco1)N1CCN(c2ccnc3cc(Cl)ccc23)CC1 | -8.67% [at 57.5 µM] (inactive) | 
94 | CCN(CC)S(=O)(=O)c1ccc(NC(=O)Nc2cccc(C(F)(F)F)c2)cc1 | -22.7% (inactive) | 
95 | NC(Cc1ccc(F)cc1)c1csc(Nc2cc(NCc3ccco3)ncn2)n1 (stereo not given) | -10.8% (inactive) | 
